# Shown are actives, neighbours in structure and some others; about 3.4% of the full set was active somewhere.
# TEAD-YAP block – TEAD-YAP interaction inhibition, primary screen, TEAD-YAP interaction inhibitor project, luminescence, HEK-TIYL cells; inhibition, % at 9.12 µM; hit rate 1.4% among 640,000; TEAD-Gal4/YAP UAS-luciferase luminescence; in the data active = inhibition above about 32%;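 note: 0% = median of test compound wells and 100% = reference inhibitor wells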
# MITF inh – MITF inhibitors, primary screen, biochemical, AlphaScreen, human | AID 1259374, 2018 | Microphthalmia-associated transcription factor (Homo sapiens), O75030 | hit rate 0.91% among 650,000 | inhibition, % at 2.6 µM | AlphaScreen MITF homodimerization, bead proximity signal; in the data active = inhibition above about 50%;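 note: 0% = vehicle wells with protein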
# GPR151 activ – activators of human GPR151, primary screen, cell-based, PathHunter beta-arrestin, luminescence | G-protein coupled receptor 151 (Homo sapiens), Q8TDV0 | PathHunter beta-arrestin GPR151 cells | hit rate 1% among 650,000 | activation, % at 11.2 µM | AID 1508602, 2020; in the data active = activation above about 4.9%;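 note: 0% = median of compound wells and 100% = cells with positive control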
# FBW7 activator – FBW7 E3 ligase activators, primary screen, biochemical, AlphaScreen, human; F-box/WD repeat-containing protein 7 (Homo sapiens), Q969H0; AlphaScreen FBW7–phospho-cyclin E peptide binding, activator screen; normalized activity (activation), % at 26.1 µM; hit rate 0.13% among 650,000; in the data active = normalized activity above about 1.9%;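 note: purified mutant Fbw7 with reduced substrate affinity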
# Target sequence (Q969H0 whole entry, looked up): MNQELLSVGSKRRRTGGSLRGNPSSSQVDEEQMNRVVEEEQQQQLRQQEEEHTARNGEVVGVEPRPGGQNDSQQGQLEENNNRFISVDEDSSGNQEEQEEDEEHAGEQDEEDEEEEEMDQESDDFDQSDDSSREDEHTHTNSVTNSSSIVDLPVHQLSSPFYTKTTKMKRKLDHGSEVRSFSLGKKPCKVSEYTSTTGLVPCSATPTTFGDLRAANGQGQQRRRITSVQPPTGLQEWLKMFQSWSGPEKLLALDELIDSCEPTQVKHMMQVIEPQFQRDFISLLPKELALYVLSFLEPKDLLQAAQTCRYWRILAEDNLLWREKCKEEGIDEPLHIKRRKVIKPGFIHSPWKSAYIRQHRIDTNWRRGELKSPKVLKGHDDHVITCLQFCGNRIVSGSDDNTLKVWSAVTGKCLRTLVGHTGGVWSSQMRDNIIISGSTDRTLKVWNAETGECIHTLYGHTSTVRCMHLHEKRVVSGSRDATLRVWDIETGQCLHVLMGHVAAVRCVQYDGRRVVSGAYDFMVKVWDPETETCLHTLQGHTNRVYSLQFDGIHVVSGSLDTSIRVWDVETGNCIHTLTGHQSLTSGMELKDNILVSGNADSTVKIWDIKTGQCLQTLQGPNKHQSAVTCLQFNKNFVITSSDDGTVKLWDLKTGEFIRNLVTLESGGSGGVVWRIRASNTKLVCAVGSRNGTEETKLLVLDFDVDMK
# MITF confirm – MITF inhibitors, retest of hits, confirmation, biochemical, AlphaScreen, triplicate; hit rate 16% among 4,700; AID 1259372, 2018; shares compounds with MITF inh; inhibition, % at 2.6 µM; AlphaScreen MITF homodimerization, biotin/His-MITF beads;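 active = inhibition above a cutoff derived from the DMSO control wells, cut at about 28% in these data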;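 note: 0% = MITF dimer wells with DMSO only; inhibitors lower the bead chemiluminescence by keeping MITF from dimerizing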
# AS interf DR – AlphaScreen optical interference compounds, dose response, counter-screen, biochemical, HTS | AlphaScreen optical interference counterscreen, cell-free | hit rate 6% among 480 | AID 1259373, 2018 | shares compounds with MITF inh | IC50, µM; call rule not given here
# AlphaScreen intf2 – AlphaScreen optical interference compounds, counter-screen for MITF inhibitor project, biochemical, triplicate; inhibition, % at 2.6 µM; hit rate 7.6% among 4,700; LysRS AlphaScreen counterscreen, signal interference; shares compounds with MITF inh;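 active = inhibition above a cutoff derived from the DMSO control wells, cut at about 30% in these data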
# Numbers without * were called inactive; / = not tested or not shown; ! = not active in a repeat.
SMILES,TEAD-YAP block,MITF inh,GPR151 activ,FBW7 activator,MITF confirm,AlphaScreen intf2,others
COC(=O)Nc1ccc(S(=O)(=O)N2CCC(C)CC2)cc1,2,75*,1,0,7,19,
CCN(CC(=O)Nc1cccc(OC)c1)Cc1cc(=O)oc2cc(NC(C)=O)ccc12,8,54*,-1,0,24,-6,
C=CCc1cc(OC)ccc1OCCNCCCOC,6,52*,-3,0,7,18,
Cc1ccc(CN2CCC(C3(Cc4ccccc4)NC(=O)NC3=O)CC2)o1 (centres undefined),-2,-1,1,0,/,/,
CCOc1ccc(C(=O)Nc2ccc(-c3nc4ccc(C)cc4s3)cc2)cc1Br,0,-5,0,0,/,/,
COCCNC(=O)c1cn(C[C@H]2CCCN(C(=O)OC(C)(C)C)C2)nn1,-1,19,0,1,/,/,
Cc1nc(NCc2ccco2)c2c(C)c(C)sc2n1,43*,59*,-1,0,13,29,
O=[N+]([O-])c1ccc(C2Nc3ccc(Br)cc3C(c3ccccc3)O2)cc1 (centres undefined),6,57*,2,0,-4,2,
CC1(C)CC2CC(C)(CN2C(=O)COC(=O)COc2ccc(Br)cc2)C1 (centres undefined),-8,10,-2,1,/,/,
CSc1ccc(CN2CCN(CC3CC4C=CC3C4)CC2)cc1 (centres undefined),1,62*,0,0,-3,4,
O=C1N=c2ccc([N+](=O)[O-])cc2=C1c1sc(NS(=O)(=O)c2ccccc2)nc1O,8,64*!,0,0,11,23,
COc1cc(C2C(C#N)=C(N)Oc3n[nH]c(C(F)(F)F)c32)ccc1OCC(N)=O (centres undefined),1,22,1,2,/,/,
COc1ccc(C)cc1NC(=O)C(C(C)C)N1C(=O)c2ccccc2C1=O (centres undefined),5,71*,0,0,0,-2,
COc1cc(CN2CCN(C3CCN(Cc4ccccc4)CC3)CC2)cc(OC)c1O,3,63*,-1,0,-6,7,
Cc1cc(NCc2ccccc2F)n2ncnc2n1,0,51*,0,2,3,11,
CCOC(=O)c1c(NC(=O)C2C3C=CC(C3)C2C(=O)O)sc2c1CCC2 (centres undefined),19,1,-1,0,/,/,
COc1ccc(OCCOCCN2CCN(C)CC2)cc1,4,12,-1,0,/,/,
O=C(Cc1cn(-c2ccc(Oc3ccccc3)nn2)c2ccccc12)NCCOc1ccccc1,-12,14,3,0,/,/,
CCS(=O)(=O)N1CCN(C(C)CCc2ccccc2)CC1 (centres undefined),18,51*,1,0,6,12,
CCNc1nc(NC(C)C)nc(Oc2ccc(OCC(=O)OCC)nn2)n1,-2,-16,0,0,/,/,
CCSc1ccc(C(F)(F)F)cc1[N+](=O)[O-],-3,0,0,0,/,/,
O=C1CC(N2CCN(c3ccc(Cl)cc3)CC2)C(=O)N1c1ccccc1F (centres undefined),8,2,-1,0,/,/,
COC(=O)c1ccc(NC(=O)CCCC(=O)Nc2ccc(C(=O)OC)cc2)cc1,5,1,2,0,/,/,
COc1ccccc1NC(C)C(=O)N/N=C/c1cccc(OC)c1O (centres undefined),16,21,0,0,/,/,
COc1cc(CN2CCN(Cc3ccccc3Br)CC2)cc(OC)c1O,-1,68*,-1,1,2,18,
SMILES,TEAD-YAP block,MITF inh,GPR151 activ,FBW7 activator,MITF confirm,AlphaScreen intf2,others
Cc1cnc(NC(=O)CN2CCN(c3ccccn3)CC2)s1,65*,11,-1,0,/,/,
Cc1ccc([N+](=O)[O-])c(OCCCN2CCOCC2)c1,-7,-10,-1,0,/,/,
O=S(=O)(NCCN1CCN(c2ccccc2F)CC1)c1ccccc1Cl,-5,72*,2,0,2,-4,
O=C1CCCN1CCCNc1ccc(Cl)nn1,1,84*,-1,0,8,9,
CS(=O)(=O)N(CC(N)=O)c1cccc([N+](=O)[O-])c1,-1,-9,0,0,/,/,
COc1ccccc1CN1CCN(Cc2cccnc2)CC1,-3,84*,1,0,10,18,
COc1ccc(OC)c(CN2CCN(C(=O)c3ccccc3)CC2)c1,-11,40,-1,0,/,/,
O=C(Nc1nc(-c2cc(Cl)sc2Cl)cs1)C1=COCCO1,-5,9,0,0,/,/,
COC(=O)C(C(=O)OC)C(Nc1ccccc1)c1ccccc1 (centres undefined),5,-12,1,0,/,/,
CC(C)NC(=O)CSc1ncnc2c1sc1nc3ccccc3cc12,-4,5,-1,0,/,/,
Cc1nnsc1C(=O)N/N=C/c1ccccc1,7,22,1,0,/,/,
O=C(/C=C/c1ccco1)C1=C(O)C(=O)N(CCCN2CCOCC2)C1c1ccco1 (centres undefined),4,79*,1,0,60*,-7,AS interf DR=>6.5
CCCCC(=O)Nc1ccc(-c2nc3cccnc3s2)cc1,7,4,-2,0,/,/,
CN(C)C(=O)N1CCN(S(=O)(=O)c2cccc([N+](=O)[O-])c2)CC1,13,77*,0,0,30*,-6,AS interf DR=>6.5
O=C(c1cccnc1)N1CCN(Cc2ccco2)CC1,2,53*,1,0,-16,5,
CC(C)C(=O)N1c2ccccc2NC2=C(C(=O)CC(C)(C)C2)C1c1ccc2c(c1)OCO2 (centres undefined),3,17,-1,0,/,/,
COc1cc(OC)cc(C(=O)N2CCN(Cc3ccccc3OC)CC2)c1,3,61*,-1,0,5,-1,
Cc1cc(NCc2cccc(C(F)(F)F)c2)nc(Nc2ccc(C(F)(F)F)cc2)n1,10,-4,0,0,/,/,
O=C(Nc1ccc(Nc2ccc(-n3cccn3)nn2)cc1)c1ccccc1Cl,-1,58*,1,0,4,8,
CC1CN(Cc2cccc(Cl)c2)CC(C)O1 (centres undefined),1,64*,-1,0,0,4,
O=C(Nc1ccc(Cl)cc1Cl)N1CCN2C(=O)[C@@H]3CSCN3C(=O)[C@H]2C1,6,70*,-1,0,66*,0,AS interf DR=>6.5
C=CCNCCOCCOc1ccc(C(C)C)c(C)c1,4,52*,-1,0,0,1,
O=C(c1ccc(N2C(=O)C3C4C=CC(C4)C3C2=O)c([N+](=O)[O-])c1)N1CC=C(c2ccccc2)CC1 (centres undefined),1,5,0,0,/,/,

# Screening data deposited in PubChem BioAssay by The Scripps Research Institute Molecular Screening Center.
